# About 19,000 (20%) of roughly 96,000 compounds were called active. These entries were drawn from the full list. Unmarked numbers belong to inactive results.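 How the source made its calls: active means blocking of liver enzyme CYP2C9 beyond about 50% at 5 µM (limit read from the data); inactive means the rest.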
# Molecular target: Cytochrome P450 2C9 (Homo sapiens) (UniProt P11712)
# Experiment: blockers of cytochrome P450 2C9 activity – biochemical, luminescence, ADME assay, primary screen (AID 777)
# Conditions: CYP2C9 Supersomes, luciferin-H conversion, at 5 µM, stronger effect = higher value
# Cytochrome P450 2C9 (Homo sapiens), sequence (P11712 whole entry, looked up): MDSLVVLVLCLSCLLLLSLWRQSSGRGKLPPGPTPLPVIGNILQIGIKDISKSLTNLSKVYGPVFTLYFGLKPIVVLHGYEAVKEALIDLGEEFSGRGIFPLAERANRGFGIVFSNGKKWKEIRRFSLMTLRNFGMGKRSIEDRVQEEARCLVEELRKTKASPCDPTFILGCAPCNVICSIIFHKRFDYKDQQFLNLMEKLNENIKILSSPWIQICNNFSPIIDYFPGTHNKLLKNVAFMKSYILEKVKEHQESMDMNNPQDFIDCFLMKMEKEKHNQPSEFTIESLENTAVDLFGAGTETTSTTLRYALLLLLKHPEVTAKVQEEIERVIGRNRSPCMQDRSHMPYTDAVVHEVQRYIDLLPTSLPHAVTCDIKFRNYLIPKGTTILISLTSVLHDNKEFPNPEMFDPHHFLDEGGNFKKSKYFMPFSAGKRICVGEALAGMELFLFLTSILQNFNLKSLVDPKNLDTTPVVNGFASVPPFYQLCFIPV
row,Structure (SMILES),inhibition
1,CC1CCCN(c2ccc(C(=O)NCCc3ccccc3)cn2)C1 (stereo not drawn),80.7% (active)
2,CCCCCCc1cc2cc(-c3nnc(-c4ccccc4)o3)c(=O)oc2cc1O,90.8% (active)
3,COc1ccccc1N1CCN(CCCCOc2ccc(F)cc2)CC1,12%
4,O=C(Cn1ccc([N+](=O)[O-])n1)NCc1cccs1,-1.6%
5,COc1ccc(N(Cc2cc3cc(OC)ccc3[nH]c2=O)S(C)(=O)=O)cc1,26.9%
6,Cc1ccc(C(=O)c2c(NC(=O)c3ccncc3)sc3c2CCCC3)cc1,67.8% (active)
7,Cc1ccccc1-c1nnn(CC(=O)c2ccc(S(=O)(=O)N3CCCC3)cc2)n1,9%
8,CC(CO)N1CCS(=O)(=O)CC1 (stereo not drawn),-5.6%
9,Nc1nc(SCc2ccccc2Cl)n[nH]1,-6.7%
10,COc1ccc(Cc2nnc(SC)[nH]c2=O)cc1,37.8%
11,O=C(c1ccc(Cl)cc1)c1cnc(Nc2ccccc2)s1,21.7%
12,CC1(C)Cc2nc3sc4c(SCC(=O)NC(c5ccccc5)c5ccccc5)ncnc4c3cc2CO1,20.2%
13,COC(=O)C(NC(=O)c1ccc(OC)cc1)(Nc1ncc(S(=O)(=O)c2ccc([N+](=O)[O-])cc2)s1)C(F)(F)F (stereo not drawn),66.3% (active)
14,Cc1ccc(N2CCN(c3ccc(C)cc3)C2c2ccccn2)cc1,1.3%
15,O=C(NC1CC1)c1ccc2c(c1)NC(=O)c1ccccc1S2,11.1%
16,COCCCNC(=O)Cn1cc(C(=O)C2CC2)c2ccccc21,11.2%
17,c1ccc(-n2ncc(-c3nn[nH]n3)n2)cc1,46.2%
18,CCN1CCN(C(=O)c2ccccc2N(C)S(=O)(=O)c2ccc(C)cc2)CC1,-1.6%
19,Cc1cc(C(=O)NCCCc2ccccc2)no1,2.4%
20,CN(CCCNC(=O)CN1C(=O)CC(C)(C)S(=O)(=O)c2ccccc21)C1CCCCC1,9.9%
21,CCOC(=O)c1sc2nc(CSCC(=O)OCc3ccc(C(=O)OC)o3)[nH]c(=O)c2c1C,54.4% (active)
22,COc1ccc(Oc2coc3cc(OC(=O)c4cncc(Br)c4)ccc3c2=O)cc1,-54.5%
23,Clc1ccc(Nc2nc(-c3cccs3)cs2)nc1,11.8%
24,O=C(NCCCCO)C(F)(F)C(F)(F)C(F)(F)C(=O)NCCCCO,-24.7%

row,Structure (SMILES),inhibition
1,Cc1ccc(S(=O)(=O)NCc2cn3ccsc3n2)c(C)c1,21.3%
2,O=c1oc2cc(O)ccc2cc1-c1ccc(F)cc1,27.8%
3,CCOC(=O)N1CCN(C(c2cccnc2)c2ccc3cccnc3c2O)CC1 (stereo not drawn),32.6%
4,Cc1nc2ccc(C(=O)N3CCSCC3)cc2s1,0.6%
5,COC(=O)c1ccccc1NC(=O)CN(Cc1ccccc1)S(C)(=O)=O,27.6%
6,COc1ccccc1-c1nnc(SCC(=O)Nc2cc(C)on2)o1,-64.2%
7,Cc1cc(O)cc(O)c1C(=O)Cc1cnn(-c2ccccc2)c1,63.4% (active)
8,Cn1c(=O)c2c(nc(SCC(=O)Nc3ccccc3N3CCCCC3)n2C)n(C)c1=O,93.9% (active)
9,Cc1cc(C(=O)CSc2nc(N)cc(=O)[nH]2)c(C)n1CCc1ccc(Cl)cc1,11.4%
10,CC1(C)CC(=O)C(C2=NC(C)(C)Cc3ccccc32)=C(O)C1,5.8%
11,CC(C)C(=O)Nc1nnc(Sc2ccc(N(C)C)cc2)s1,-3.9%
12,CC(C)Cc1nc(N2CCOCC2)c(C#N)c2c1CCC2,39.5%
13,Cc1ccc(NC(=O)CN(C)S(=O)(=O)c2cnc[nH]2)cc1C,93.7% (active)
14,O=C(O)C1CC(=O)N(Cc2cccnc2)C1 (stereo not drawn),-22%
15,C=CCNC(=O)CCCOc1cccc(C)c1,-3.3%
16,O=C(CC1Oc2ccccc2NC1=O)NCCCN1CCN(Cc2ccccc2)CC1 (stereo not drawn),-28.8%
17,Cc1cc(NC(=O)CCC2COc3ccccc3O2)no1 (stereo not drawn),7.1%
18,O=C(c1cccnc1NCc1ccccc1)N1CCOCC1,4%
19,CN1C(=O)c2ccccc2C(C(=O)NCCCN2CCCC2)C1c1c[nH]c2ccccc12 (stereo not drawn),4.5%
20,O=S(=O)(O)c1nc2ccccc2n1Cc1ccc(Cl)cc1Cl,74.7% (active)
21,CC1(C)CC(=O)C=C(NC2CC(C)(C)NC(C)(C)C2)C1,9.6%
22,Cc1sc(NC(=O)C2C3CCC(O3)C2C(=O)O)c(C(=O)OC(C)C)c1-c1ccc(Cl)cc1 (stereo not drawn),9.3%
23,S=C1SCN(CCN2CCOCC2)CN1Cc1ccccc1,22.3%
24,COc1ccc(NC(=O)Cn2nnc(C(=O)NCCc3ccc(OC)c(OC)c3)c2N)cc1,35.6%

# — PubChem BioAssay AID777 (Sanford-Burnham Center for Chemical Genomics, 2007)
